SMILES strings stand for the structures. About 83,000 compounds went through this panel and 20% of them were active in at least one assay; those are over-represented in the sample as a whole.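 How to read the values: 0–100, growth inhibition (40 = 60% inhibited); 0, no net growth; -100 to 0, cell death (-40 = 40% of starting cells died; -100 = all dead).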 Activity calls are given as the source filed them. How the source made its calls: active means growth percent below 10; inactive means the rest.

Data on 40 molecules can be found in PubChem BioAssay (NCI).

This test deals with MDA-MB-468 breast. The test can be described thus: NCI-60 one-dose screen, 48 h (100 = growth as untreated, 0 = no growth, -100 = all killed). As to conditions: 10 µM unless noted.
Take `O=[N+]([O-])c1cc2c(cc1Br)-c1ccccc1C2`: the growth was 16.7% (inactive).

For `C[C@@H]1CC[C@@H]2[C@@H]1[C@H](OC(=O)/C=C/c1ccccc1)[C@]1(C3CCCCC3)C[C@@H](OC(=O)CO)[C@@]2(C)O1`, the growth is 74.1% (inactive).

For `O=C(/C=C/c1cn(-c2ccccc2)nc1-c1ccc(Cl)cc1)c1ccc(F)cc1`, the growth is 100% (inactive).

Regarding `C[N+](C)(C)CCOC(OCC[N+](C)(C)C)(c1ccccc1)c1ccccc1`, the growth is 128% (inactive).

As for `COc1ccc(C2CC(c3ccc(OC)cc3O)=NN2c2ccc(S(N)(=O)=O)cc2)cc1` (stereo not given), the growth was 56% (inactive).

Turning to `CCCCCCC(C)c1ccccc1O` (stereo not given) (tested in a mixture with another compound), the growth was 124% (inactive).

As for `NCCNc1nc2ccccc2c2c(=O)c3cccc(F)c3sc12`, the growth was 70.6% (inactive).

With `CC1OC(O[C@@H]2[C@H](O)C(CO)OC(O[C@H]3COC(O[C@H]4CC[C@]5(C)[C@H]6CC[C@]78OC[C@@]9(CCC(C)(C)C[C@H]97)[C@H](O)C[C@@]8(C)[C@]6(C)CC[C@H]5C4(C)C)[C@@H](OC4OC(CO)[C@@H](O)[C@@H](O)[C@@H]4O)[C@@H]3O)[C@H]2OC2OC[C@@H](O)[C@@H](O)[C@@H]2O)[C@@H](O)[C@@H](O)[C@H]1O` (stereo not given in full), the growth is -39.3% (active).

For the molecule `Nc1ccc(S(=O)(=O)O)c2ccc(N=Nc3ccc(N=Nc4ccc(S(=O)(=O)O)cc4)c4ccccc34)c(O)c12`, the growth is 96.6% (inactive).

As to `CC(=O)Nc1cccc(C2=CC(c3ccc(C)cc3)n3ncnc3N2)c1` (stereo not given), the growth is 92.7% (inactive).

With `CN(C)CCCOc1c2ccccc2nc2c1oc1ccc(Cl)cc12`, the growth was -3.66% (active).

Consider `COCCN(C(=O)Cc1cccs1)C(C(=O)NCc1ccc(OC)cc1)c1ccc(C(C)C)cc1` (stereo not given), for which the growth was 90.7% (inactive).

On to `COc1ccc(-c2nc3ccc(-c4nnc(SCC(=O)Nc5ccc(C(=O)/C=C/c6ccccc6)cc5)o4)cc3[nH]2)cc1OC`, for which the growth was 104% (inactive).

Regarding `Cc1nccc2c3ccc(OCc4cn(-c5ccc(Br)cc5)nn4)cc3n(CC(C)C)c12`, the growth was 5.61% (active).

Take `CC(C)C[C@H](NC(=O)/C=C/Cn1ccc2ccccc2c1=O)B(O)O`: the growth is -6.84% (active).

For `O=C(/C=C/C12c3ccccc3C(c3ccccc31)C1C(=O)NC(=O)C12)c1cccs1` (stereo not given), the growth is 45.8% (inactive).

As to `COc1ccc(C(=O)/C=C/c2c[n+](=O)c3ccc(F)cc3n2[O-])cc1`, the growth was 101% (inactive).

Take `CCCCCCCCCCNC(=O)CCl`: the growth is 67.8% (inactive).

On to `CN(C)CCC(=O)c1ccc(O)cc1`, for which the growth is 107% (inactive).

Consider `C=CC(=O)N[C@@H](Cc1ccc(-c2cc(Cl)cc(Cl)c2)cc1)[C@@H](O)[C@H](O)C(=O)O`, for which the growth was 101% (inactive).

As to `CCCCCC(=O)c1ccc(OCCCN2CCN(C(=O)OCC)CC2)cc1`, the growth was 47.5% (inactive).

Turning to `COc1ccc2[nH]cc(-c3cc(N)n4nc(-c5c[nH]c6ccc(OC)cc56)cc4n3)c2c1`, the growth is -47.9% (active).

In the case of `CC(C)NS(=O)(=O)c1cccc(-c2ccc3c4c(n(CCCN(C)C)c(=O)c3c2)-c2ccccc2C4=O)c1`, the growth was 99.3% (inactive).

`c1ccc(C(c2nc3ncncc3[nH]2)N2CSc3nc4ncncc4n3C2)cc1` (stereo not given): the growth was 7.36% (active).

For the molecule `COc1cc(C2CC(c3cccc(Nc4ccncc4)c3)=NN2c2cc(Cl)cc(Cl)c2)cc(OC)c1OC` (stereo not given), the growth was -11.9% (active).

Take `COc1ccc(-c2cc(-c3ccc(Cl)cc3)c(C#N)c(=O)n2Cc2ccc(C(=O)Nc3ccccc3N)cc2)cc1`: the growth was 63.8% (inactive).

Regarding `Cc1ccc2c(-c3cc(-c4ccccc4)nc(N)c3C#N)cc(=O)oc2c1`, the growth was 103% (inactive).

Turning to `COC(=O)[C@@]12CC[C@@H](C)[C@]3(C[C@@H](c4ccoc4)OC3=O)[C@H]1CC[C@@H]1O[C@@]12C`, the growth was 106% (inactive).

Turning to `O=[N+]([O-])/C(=C/c1ccccc1)c1ccccc1`, the growth was 99% (inactive).

For the molecule `C=C1C(=O)O[C@H]2[C@H]1CC/C(COC(=O)/C=C\C(=O)NCc1ccc(Cn3c(=O)sn(-c4ccc(OC)cc4)c3=O)cc1)=C\CC[C@@]1(C)O[C@@H]21`, the growth was -81.7% (active).

For `O=C(/C=C/c1ccc(O)c(O)c1)N1CCN(c2ccc(Cl)cc2)CC1`, the growth was 39.7% (inactive).

Turning to `CN1[C@@H]2CC[C@H]1/C(=C\c1ccccc1)C(=O)/C2=C/c1ccccc1`, the growth was 16.2% (inactive).

As to `Cc1sc2nc(NCCc3c[nH]c4ccc(Cl)cc34)[nH]c(=O)c2c1C`, the growth was 4.19% (active).

`COc1ccc(-c2c(C)nn3c(NCCN4CCOCC4)cc(C)nc23)cc1OC`: the growth was 96.3% (inactive).

Take `C=C1c2c(C)nn(-c3ccc(NC(C)=O)cc3)c2N(C)C23CC1C1(C)c4c(C)nn(-c5ccc(NC(C)=O)cc5)c4N(C)C(C)(CC12)C3` (stereo not given): the growth is 14.5% (inactive).

In the case of `COc1cc(-c2ccc(-c3ccc(C(=N)N)nc3)s2)cc(OC)c1OC`, the growth was 22.4% (inactive).

`CC/C(=C(/CC)c1ccc(O)cc1)c1ccc(O)cc1`: the growth was 35.2% (inactive).

Regarding `Cn1ccnc1C(=O)/C=C/c1ccc(CC(=O)Nc2cc(C(F)(F)F)cc(C(F)(F)F)c2)cc1`, the growth is 78% (inactive).

As for `C#CCN(CCCOc1ccc(Cl)cc1Cl)CCCSC(=O)CCCCCN1/C(=C\C=C2/CCCC(/C=C/C3=[N+](CCCCCC(=O)[O-])c4ccccc4C3(C)C)=C2Cl)C(C)(C)c2ccccc21`, the growth is 12.8% (inactive).

Consider `CCCCn1cnc2c(=O)[nH]cnc21`, for which the growth is 104% (inactive).
